Assay results: the supplement of paper PMC6555819

tested on: VDR:RXRa (NR concentration 270 nM, RXRa partner concentration 90 nM); experiment: PBM binding z-score (relative to random genomic background probes); higher = stronger binding; sequences stand for … in GC…GCGATTGACAGCGTAGAATGAAGG
Protocol: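 Protein-binding microarray (Agilent 4x180K custom design, double-stranded 60-nt probes: 5' GC cap, 34-nt variable region, 24-nt constant primer region; full probe sequence given). Purified or IVT nuclear receptor:RXRα heterodimers (3:1 NR:RXRα, mostly 270:90 nM) or homodimers were incubated for 1 h in PBS with 2% milk and no ligand, then detected with Alexa488 antibodies. Fluorescence from o1-orientation probes (~5 replicates averaged) was converted to z-scores against 500 random hg19 background probes. Variable regions are seed direct-repeat (DR0–DR5) sites, all their single-nucleotide variants and half-site ablations.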

| Sequence | PBM binding z-score |
| --- | --- |
| AGAATGAGGTTACCAAAGATCATGGAAACGCTTG | 1.79 |
| CGTCAAAGTTCAAGGGAACGTAACAGAAAGCAGC | 3.12 |
| TAGCCTAGGTCAGATCGGCCCAGTATACGCTATA | 0.134 |
| GCTGCTAGGTAAACTGATGGTCAGCTAAAGCTCG | -0.576 |
| ACTATTAGTTGAGACCAGGGCAACCGATAGGTTG | -0.036 |
| GCGACTGGGGCATAGCAGGTTACCATAAGGTTGG | -0.336 |
| GATGCAGGGTCAGCTAGAGGCCAGAGTATGGAAA | 3.11 |
| ACTATTAGTTGACTAAGGGCAACCGATACGACGC | 1.29 |
| CATACAGGGTCAGCTAGGCCAGAGGAGGGACGGC | 3.53 |
| GGAACGAGGGAAAGTTGATAGCAGAGTTTGATGG | -0.524 |
| ATATGTAGGTTAGATGGGGTCATTCAGACTAGGC | 6.54 |
| CCTAGTTGGTCAAGGTCAAACACGCTATAGGTAC | 4.47 |
| TCATATAGGTAAAAAGTGAAAGTCGGTGTGGTAA | 0.783 |
| ACTATTAGTTGATTTAGGGCAACCGATACGACGC | 0.131 |
| CTCGAAAGGTCGTGCTCAGGTGAGCATACCAAAC | 3.27 |
| TCAGACAGGTGAAGGTAAATCAGGTACGCAGTCG | 1.2 |
| CCTAGCAGGCCGATCTGGGTCACTCAAGGCTTGA | 0.114 |
| CCTACTGGGCCATTCTGAGGTCATTGATCATATG | 3.7 |
| ATTCAAAGTTCATCTAGGTAACGTAAGATATGCT | 4.93 |
| ATATGTAGGTTAGCTGGGGCCATTCAGACTAGGC | 1.97 |

| Sequence | PBM binding z-score |
| --- | --- |
| AGAATGAGGTTACCAAAGATCCGGGAAACGCTTG | 1.16 |
| CTAACTAGGTCAGAACAGGACAGTGAAGGATGAT | 0.705 |
| AGCATGAGGTTATTAAGATCAGGGAATTGCGGTC | 2.36 |
| TCTGCTAGGTCAGATGGTCAGCTAACGAGCTGCC | 0.133 |
| TGTCAAAGTTCAAAGGTAATGTAAGTATCCACAC | 4.69 |
| TTACGAAGGTGAGCTGAGGTCGTTGATCCAACTC | 4.16 |
| CCTACTGGGCCAAAAAGGTCAGTGATGCCGATAA | 2.91 |
| TCAGACAGGTGTAGGTAACTCAGGTACGCAGTCG | 0.89 |
| CCCACTGGGCCATCAGGTCATTGATATCAACGTT | 1.89 |
| ACAGACAGGTGAGTGAAGGTTACTCAGCTGGACG | 0.088 |
| TCTAGTTGTTCAAAGGTCACACACTCGAAATGCG | 4.95 |
| TCCAGTAGGTTACCAATGGGGCATTCAGCTTTCT | 0.0983 |
| AATACAGGGTCATCGTAGGCCAGAATACGCACAG | 5.15 |
| TCTATTAGTTGAAGGGTAACCGACGAGTCCGTTT | 1.2 |
| CTACCAAGGTGAACAAGGTGGTTGATTACTATTC | 1.84 |
| TCGAGAAGGTTAGTCGGGGCATTCAGCCAACATA | 3.71 |
| TCAGACGGGTGAAGGTAACTCAGGTACGCAGTCG | 0.218 |
| CCTCGGAGGACAGAAGGTTAGAGCTGTCCGCTTT | -0.275 |
| ATATGTAGGTTCAGGGTCATTCAGGTTGGTTCGC | 6.03 |
| TCGAGTAGGTTACCAATGGGGCATACAGCTTTCT | 0.221 |
